# Compounds with a hit are over-represented: about 3.5% of the library has one in this group of screens.
# FBW7 act: human FBW7 E3 ligase activation, primary screen | AlphaScreen FBW7–phospho-cyclin E peptide binding, activator screen | Q969H0 | hit rate 0.13% among 650,000 | normalized activity (activation), % at 26.1 µM; in the data active means normalized activity above about 1.9%;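 further: purified mutant Fbw7 with reduced substrate affinity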
# TEAD-YAP block: TEAD-YAP interaction inhibition. inhibition, % at 9.12 µM. hit rate 1.4% among 640,000. HEK-TIYL cells, TEAD-Gal4/YAP UAS-luciferase luminescence; in the data active means inhibition above about 32%;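 further: 0% = median of test compound wells and 100% = reference inhibitor wells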
# GPR151 ag: activates the human receptor GPR151 | hit rate 1% among 650,000 | activation, % at 11.2 µM | PathHunter beta-arrestin GPR151 cells, luminescence | Q8TDV0; in the data active means activation above about 4.9%;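 further: 0% = median of compound wells and 100% = cells with positive control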
# Target sequence (Q8TDV0 whole entry, looked up): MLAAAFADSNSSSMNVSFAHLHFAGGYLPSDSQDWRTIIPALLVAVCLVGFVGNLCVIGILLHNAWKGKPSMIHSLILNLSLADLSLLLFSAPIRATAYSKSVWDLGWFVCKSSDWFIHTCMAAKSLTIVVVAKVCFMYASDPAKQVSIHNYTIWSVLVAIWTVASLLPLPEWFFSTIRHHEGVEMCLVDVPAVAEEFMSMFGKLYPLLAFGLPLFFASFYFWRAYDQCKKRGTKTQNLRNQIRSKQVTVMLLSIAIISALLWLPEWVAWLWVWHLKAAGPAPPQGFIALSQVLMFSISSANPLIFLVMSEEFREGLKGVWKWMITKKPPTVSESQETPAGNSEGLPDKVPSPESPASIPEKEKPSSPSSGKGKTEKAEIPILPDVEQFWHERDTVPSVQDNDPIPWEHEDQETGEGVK
# MITF inh: blocks human microphthalmia-associated transcription factor | O75030 | AlphaScreen MITF homodimerization, bead proximity signal | inhibition, % at 2.6 µM | hit rate 0.91% among 650,000; in the data active means inhibition above about 50%;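 further: 0% = vehicle wells with protein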
# * hit, by the source's call; · = no result shown; ! = not confirmed by another sample.
SMILES,FBW7 act,TEAD-YAP block,GPR151 ag,MITF inh
O=C(Nc1ccc(CN2CCCCC2)cc1)c1ccncc1,0,4,-1,-6
CC(C)c1ccc(CNC(=O)C(=O)NCc2cccnc2)cc1,0,47*,0,-12
Cc1ccc(CNC(=O)COc2ccc(Br)cc2)cc1,0,-2,-2,0
CCCOc1ccc(C(=O)Nc2cccc(-c3nc4ccccc4s3)c2)cc1,0,-17,-1,-4
COc1cc(Nc2cc(N3CCc4ccccc4C3)nc(N)n2)cc(OC)c1OC,0,37*,3,5
COc1ccc(OC)c(C2CC(=O)c3c([nH]c(C(=O)OCCSC)c3C)C2)c1 (centres undefined),0,26,0,0
COc1ccc(Nc2nc(NCc3ccccc3)c3ccccc3n2)cc1,0,44*,0,3
CCCCP(=Nc1ccccc1)(N(CC)CC)N(CC)CC,0,92*,1,8
Cc1c(Nc2ccc(Cl)cc2C(=O)c2ccccc2)nc2ccc(Cl)cc2c1-c1ccccc1,0,-8,1,9
CS(=O)(=O)c1ccc(-c2ccc3c(c2)CC(CNC(=O)CCc2cccnc2)O3)cc1 (centres undefined),0,12,1,-13
O=c1c2cnn(-c3ccccc3)c2nnn1Cc1cccnc1,1.9*,1,0,14
Cc1c(/C=C/c2nc3ccccc3s2)cc(C#N)n1C,0,73*,-3,19
Cc1cc(NC(=O)CSc2nc3ccccc3c(=O)n2NC(=O)c2ccccc2)n[nH]1,0,47*,-4,-3
Cn1cc(-c2ccc3cnc(Nc4ccc(-n5cnc(N6CCOCC6)n5)cc4)cc3c2)cn1,0,83*,1,0
COc1ccc(NC(=O)COC(=O)CNC(=O)c2ccc([N+](=O)[O-])c(C)c2)c([N+](=O)[O-])c1,0,6,2,6
COc1cc2nc3c4ccccc4n(C(C)C)c3nc2cc1OC,3.7*,2,-2,-49
C=CCOC(=O)C1=C(C)NC(C)=C(C(=O)OCC=C)C1c1ccccc1Cl,0,-1,0,4
COc1ccc(-c2cc(NCCc3ccc(O)cc3)nc(N)n2)cc1,0,-44,-1,7
C=CCNC(=O)c1noc2c1CC(C(C)(C)C)CC2 (centres undefined),0,-3,0,10
O=C(Nc1ccc2c(c1)OCO2)c1cccc(N2CCN(Cc3ccc4c(c3)OCO4)CC2)n1,0,2,0,33
Cc1cc(C(=O)COC(=O)c2cccc(NS(C)(=O)=O)c2)c(C)n1Cc1ccccc1,0,57*,0,-6
O=C1c2c(O)cc(O)cc2O[C@H](c2ccc(O)c(O)c2)[C@@H]1O,0,11,0,-5
CN(C)C(=O)CN1CCC(O)(c2ccc(F)cc2)CC1,0,-7,2,6
Cc1ccc(C)c(CSc2nc3nc(C)cc(C)n3n2)c1,0,-11,1,2
CC(=O)Nc1ccc(C2=N/C(=C/c3ccc(OCc4ccccc4)cc3)C(=O)O2)cc1,0,43*,1,1
SMILES,FBW7 act,TEAD-YAP block,GPR151 ag,MITF inh
CCOC(=O)CCCN1C(=O)S/C(=C/c2ccc(OC)cc2)C1=S,1,47*,-1,9
Cc1nc2sccn2c1-c1csc(Nc2ccccc2)n1,0,-63,-1,-2
CNC(=O)c1cc(F)ccc1Nc1cc(Nc2ccc3c(c2)CC(=O)N3)ncc1C(F)(F)F,0,1,-2,4
COC(=O)c1cc2cccc(OC)c2oc1=O,0,-4,-1,-3
CCc1ccc(Oc2nc3ccccn3c(=O)c2/C=C(\C#N)C(=O)N2CCOCC2)cc1,0,12,0,1
Cc1cnc(Nc2ccncc2)nc1NCc1cccc(C(F)(F)F)c1,0,45*,2,7
CS(=O)(=O)N(CC(N)=O)c1cccc([N+](=O)[O-])c1,0,-1,0,-9
O=C1CCCC2=C1C(c1ccccc1)Nc1ccc(C(=O)c3ccccc3)cc1N2 (centres undefined),0,35*,0,2
CCOc1cc(/C=N/Nc2nnc3c(n2)[nH]c2ccc(C)cc23)ccc1O,0,3,0,-7
Cc1nnc2sc(-c3ccc(NC(=O)C(C)(C)C)cc3)nn12,0,40*,-1,1
CCOC(=O)c1ccc(CNC(=O)C2CCCN2c2nc(C)c3cc(F)ccc3n2)o1 (centres undefined),0,10,1,12
COc1cccnc1-c1ncn(-c2ccc(Nc3nccc(-c4cc(F)cc(N5CCOCC5)c4)n3)cc2)n1,0,83*,1,-2
c1ccc(-c2nc(NC3CC3)c3ncn(-c4ccsc4)c3n2)cc1,0,25,-1,-2
O=C(Nc1ccc(Oc2ccccc2)cc1)c1ccc(F)c(S(=O)(=O)N2CCN(c3cccc(Cl)c3)CC2)c1,0,41*,2,3
CC1=C(C(N)=O)C(c2cccc(C)c2)n2nc(-c3cccc(Cl)c3)nc2N1 (centres undefined),0,-2,1,19
CCN1CCCC1CNCc1ccccc1Cl (centres undefined),0,5,-1,2
Nc1nc(Nc2ccc(N3CCOCC3)cc2)cc(Nc2cnccn2)n1,0,61*,-1,-23
O=C(Cc1ccc(Cl)cc1)Nc1cc([N+](=O)[O-])ccc1F,0,-3,-1,2
Cc1ccc2nc(-c3ccc(N)cc3)oc2c1,0,66*,-6,4
CCSc1nc2c(c(=O)[nH]1)C(C)(C1CCCCC1)Cc1ccccc1-2 (centres undefined),0,8,0,3
O=c1[nH]cc(F)c(=O)[nH]1,0,35*!,3,12
Cc1ccc(/C=N/NC(=O)COc2ccccc2C)cc1,0,50*,-1,-3
Cc1cccc(C(=O)Nc2nc3ccccc3[nH]2)c1,0,32*,-5,7
CCCc1nc2c(=O)n(C)c(=O)nc-2n(C)n1,0,99*,-4,-4
c1ccc2[nH]c(CNc3nc(Nc4ccncc4)nc4c3ncn4-c3ccsc3)nc2c1,0,85*,-3,5
SMILES,FBW7 act,TEAD-YAP block,GPR151 ag,MITF inh
CC1(Cc2cccc(F)c2)C(=O)Nc2ccc(-c3cccnc3)cc21 (centres undefined),0,40*,4,23
Nc1ncc(N=Nc2cc(C(=O)O)cc(C(=O)O)c2)s1,0,12,0,61*
COc1cc(/C=C2/NC(=O)N(Cc3ccc(Br)cc3)C2=O)cc2c1OCO2,0,60*,1,-2
CCN1/C(=C/C=C/c2oc3ccc(Cl)cc3[n+]2CC)Oc2ccc(Cl)cc21,0,6,0,1
O=P(CCO)(c1ccccc1)c1ccccc1,0,1,-2,17
CCOC(=O)c1c(NC(=O)COc2ccc(C(C)(C)CC(C)(C)C)cc2)sc2c1CCC(C)C2 (centres undefined),0,-5,-1,4
COC(=O)c1ccc(N/C=C2/CCc3ccccc3C2=O)cc1,0,68*,-6,23
CC(=O)Nc1ccnn1C1CCN(Cc2cnc(-c3ccccc3)s2)CC1,0,67*,-5,-1
O=C(N/N=C/c1ccc(Cl)cc1)c1n[nH]c2c1CCCC2,0,19,0,17
